# Source: PubChem BioAssay AID1159580 (chemical genetic matrix, 2015)
# Screen size: about 5,500 compounds; about 2,000 (36%) were called active. Another 18% or so got no clear call; they are omitted. Some of the results follow. Unmarked numbers belong to inactive results. Rule as the data show it: active = normalized growth mostly below about 0.91 (no sharp cut-off); inconclusive = no clear call, values can overlap the other calls; inactive = mostly above about 0.92.
# Assay: chemical genetic growth profiling, strain panel (AID 1159580);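 also: tested at 20 µM; growth read once vehicle control cultures reached saturation at 30 °C; 1 = growth at the plate median or of vehicle wells; lower values mean less growth of the strain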
# Conditions: S. cerevisiae deletion strains, growth OD
# [1] = locus YHR030C, strain SLT2, stronger effect = lower value
# [2] = locus YHR079C, strain IRE1, stronger effect = lower value
# [3] = locus YJL095W, strain BCK1, stronger effect = lower value
# [4] = locus YJR066W, strain TOR1, stronger effect = lower value
# [5] = locus YLR113W, strain HOG1, stronger effect = lower value
# [6] = locus YNL183C, strain NPR1, stronger effect = lower value
# [7] = locus YOR231W, strain MKK1, stronger effect = lower value
# [8] = locus YPL256C, strain CLN2, stronger effect = lower value
# [9] = locus YAL013W, strain DEP1, stronger effect = lower value
# [10] = locus YAL040C, strain CLN3, stronger effect = lower value
# [11] = locus YCL061C, strain MRC1 (second series), stronger effect = lower value
# [12] = locus YDR150W, strain NUM1, stronger effect = lower value
# [13] = locus YER002W, strain NOP16, stronger effect = lower value
# [14] = locus YJR075W, strain HOC1, stronger effect = lower value
# [15] = locus YNL153C, strain GIM3, stronger effect = lower value
# [16] = locus YNL175C, strain NOP13, stronger effect = lower value
# [17] = locus YNL197C, strain WHI3, stronger effect = lower value
# [18] = locus YNL224C, strain SQS1, stronger effect = lower value
# [19] = locus YOR083W, strain WHI5 (second series), stronger effect = lower value
# [20] = locus YPL055C, strain LGE1, stronger effect = lower value
structure (smiles),measurement,setting,value
CN(C)CCCSC(=N)N,normalized growth,[1],0.951
same,normalized growth,[2],0.968
same,normalized growth,[3],0.963
same,normalized growth,[4],0.903
same,normalized growth,[5],0.982
same,normalized growth,[6],0.92
same,normalized growth,[7],0.966
same,normalized growth,[8],0.978
N=C(N)SCCc1ccc(CCSC(=N)N)cc1,normalized growth,[9],1.01
same,normalized growth,[10],1
same,normalized growth,[11],0.996
same,normalized growth,[12],1
same,normalized growth,"locus YDR363W, strain ESC2, stronger effect = lower value",1.04
same,normalized growth,[13],0.996
same,normalized growth,[14],0.987
same,normalized growth,[15],0.964
same,normalized growth,[16],1
same,normalized growth,[17],1.03
same,normalized growth,[18],1.02
same,normalized growth,"locus YNL322C, strain KRE1, stronger effect = lower value",1
same,normalized growth,[19],0.995
same,normalized growth,[20],1.02
N=C(N)SCCN,normalized growth,[9],1.06
same,normalized growth,"locus YAL021C, strain ccr4, stronger effect = lower value",0.98
same,normalized growth,"locus YAL026C, strain drs2, stronger effect = lower value",1
same,normalized growth,"locus YAL030W, strain snc1, stronger effect = lower value",1.01
same,normalized growth,[10],1.05
same,normalized growth,"locus YBL061C, strain skt5, stronger effect = lower value",1.01
same,normalized growth,"locus YBR009C, strain hhf1, stronger effect = lower value",1
same,normalized growth,"locus YBR023C, strain chs3, stronger effect = lower value",1
same,normalized growth,"locus YBR171W, strain sec66, stronger effect = lower value",1.01
same,normalized growth,"locus YBR231C, strain swc5, stronger effect = lower value",0.992
same,normalized growth,"locus YBR279W, strain paf1, stronger effect = lower value",0.998
same,normalized growth,"locus YCL011C, strain gbp2, stronger effect = lower value",1.01
same,normalized growth,"locus YCL016C, strain dcc1, stronger effect = lower value",0.999
same,normalized growth,[11],0.995
same,normalized growth,"locus YCL061C, strain MRC1, stronger effect = lower value",1.01
same,normalized growth,"locus YCL069W, strain vba3, stronger effect = lower value",1.01
same,normalized growth,"locus YCR088W, strain abp1, stronger effect = lower value",1
same,normalized growth,"locus YDL005C, strain med2, stronger effect = lower value",0.997
same,normalized growth,"locus YDL040C, strain nat1, stronger effect = lower value",0.998
same,normalized growth,"locus YDR001C, strain nth1, stronger effect = lower value",1.01
same,normalized growth,"locus YDR069C, strain doa4, stronger effect = lower value",0.999
same,normalized growth,"locus YDR137W, strain rgp1, stronger effect = lower value",1
same,normalized growth,[12],1.02
same,normalized growth,"locus YDR159W, strain sac3, stronger effect = lower value",0.995
same,normalized growth,"locus YDR195W, strain ref2",0.941
same,normalized growth,"locus YDR297W, strain sur2, stronger effect = lower value",1.01
same,normalized growth,"locus YDR334W, strain swr1, stronger effect = lower value",1
same,normalized growth,"locus YDR335W, strain msn5, stronger effect = lower value",1
same,normalized growth,"locus YDR392W, strain spt3, stronger effect = lower value",0.856
same,normalized growth,"locus YEL003W, strain gim4, stronger effect = lower value",1.01
same,normalized growth,"locus YEL037C, strain rad23, stronger effect = lower value",0.996
same,normalized growth,"locus YEL061C, strain CIN8 (second series), stronger effect = lower value",1
same,normalized growth,[13],0.986
same,normalized growth,"locus YER015W, strain faa2, stronger effect = lower value",1.01
same,normalized growth,"locus YER016W, strain bim1, stronger effect = lower value",1
same,normalized growth,"locus YER111C, strain swi4, stronger effect = lower value",1
same,normalized growth,"locus YER155C, strain BEM2 (second series), stronger effect = lower value",0.985
same,normalized growth,"locus YFR010W, strain ubp6, stronger effect = lower value",1.01
same,normalized growth,"locus YGL167C, strain pmr1, stronger effect = lower value",1.01
same,normalized growth,"locus YGL173C, strain kem1, stronger effect = lower value",1
same,normalized growth,"locus YGL227W, strain vid30, stronger effect = lower value",1
same,normalized growth,"locus YGL240W, strain doc1, stronger effect = lower value",0.985
same,normalized growth,"locus YGL253W, strain hxk2, stronger effect = lower value",1.01
same,normalized growth,"locus YGR078C, strain PAC10, stronger effect = lower value",0.994
same,normalized growth,"locus YHR013C, strain ard1, stronger effect = lower value",0.969
same,normalized growth,"locus YHR027C, strain rpn1, stronger effect = lower value",1.01
same,normalized growth,[1],1.07
same,normalized growth,[2],1.07
same,normalized growth,"locus YHR142W, strain chs7, stronger effect = lower value",1.01
same,normalized growth,"locus YJL092W, strain hpr5, stronger effect = lower value",0.998
same,normalized growth,"locus YJL095W, strain BCK1 (second series), stronger effect = lower value",0.998
same,normalized growth,[3],1.04
same,normalized growth,"locus YJL115W, strain asf1, stronger effect = lower value",0.99
same,normalized growth,"locus YJL129C, strain trk1, stronger effect = lower value",1.03
same,normalized growth,"locus YJL154C, strain vps35, stronger effect = lower value",0.997
same,normalized growth,"locus YJL164C, strain tpk1, stronger effect = lower value",1.01
same,normalized growth,"locus YJL166W, strain qcr8, stronger effect = lower value",1.01
same,normalized growth,"locus YJL187C, strain SWE1, stronger effect = lower value",1
same,normalized growth,[4],0.976
same,normalized growth,[14],1.01
same,normalized growth,"locus YKL160W, strain elf1, stronger effect = lower value",0.996
same,normalized growth,"locus YKR026C, strain gcn3, stronger effect = lower value",1
same,normalized growth,"locus YKR091W, strain srl3, stronger effect = lower value",1
same,normalized growth,"locus YLL001W, strain dnm1, stronger effect = lower value",0.999
same,normalized growth,"locus YLL026W, stronger effect = lower value",0.999
same,normalized growth,"locus YLL041C, strain sdh2, stronger effect = lower value",1
same,normalized growth,"locus YLR027C, strain aat2, stronger effect = lower value",1.01
same,normalized growth,[5],1.03
same,normalized growth,"locus YLR221C, strain rsa3, stronger effect = lower value",1
same,normalized growth,"locus YLR258W, strain gsy2, stronger effect = lower value",1
same,normalized growth,"locus YLR262C, strain YPT6 (second series), stronger effect = lower value",0.991
same,normalized growth,"locus YLR320W, strain mms22, stronger effect = lower value",0.997
same,normalized growth,"locus YLR342W, strain FKS1, stronger effect = lower value",1.01
same,normalized growth,"locus YLR357W, strain rsc2, stronger effect = lower value",0.833 (active)
same,normalized growth,"locus YLR370C, strain arc18, stronger effect = lower value",1.01
same,normalized growth,"locus YLR384C, strain iki3, stronger effect = lower value",1
same,normalized growth,"locus YML120C, strain ndi1, stronger effect = lower value",0.999
same,normalized growth,"locus YMR058W, strain fet3, stronger effect = lower value",1
same,normalized growth,"locus YMR125W, strain sto1, stronger effect = lower value",0.993
same,normalized growth,"locus YMR129W, stronger effect = lower value",1.02
same,normalized growth,"locus YMR205C, strain PFK2, stronger effect = lower value",1.01
same,normalized growth,"locus YMR231W, strain pep5, stronger effect = lower value",0.998
same,normalized growth,"locus YMR263W, strain SAP30, stronger effect = lower value",1.01
same,normalized growth,"locus YMR307W, strain GAS1, stronger effect = lower value",1.02
same,normalized growth,"locus YNL071W, strain lat1, stronger effect = lower value",1
same,normalized growth,"locus YNL128W, strain TEP1, stronger effect = lower value",0.987
same,normalized growth,[15],1
same,normalized growth,[16],0.991
same,normalized growth,[6],0.989
same,normalized growth,[17],0.992
same,normalized growth,"locus YNL209W, strain ssb2, stronger effect = lower value",1.01
same,normalized growth,[18],1.01
same,normalized growth,"locus YNL248C, strain rpa49, stronger effect = lower value",1.01
same,normalized growth,"locus YNL322C, strain KRE1 (second series), stronger effect = lower value",0.998
same,normalized growth,"locus YNR049C, strain mso1, stronger effect = lower value",1
same,normalized growth,"locus YOR001W, strain rrp6, stronger effect = lower value",0.995
same,normalized growth,"locus YOR070C, strain gyp1, stronger effect = lower value",0.989
same,normalized growth,"locus YOR080W, strain dia2, stronger effect = lower value",0.996
same,normalized growth,[19],0.997
same,normalized growth,"locus YOR083W, strain WHI5, stronger effect = lower value",0.995
same,normalized growth,"locus YOR106W, strain vam3, stronger effect = lower value",1.04
same,normalized growth,[7],1.05
same,normalized growth,"locus YOR265W, strain rbl2, stronger effect = lower value",1.01
same,normalized growth,"locus YOR270C, strain vph1, stronger effect = lower value",1.06
same,normalized growth,"locus YOR290C, strain snf2, stronger effect = lower value",0.956
same,normalized growth,"locus YPL051W, strain arl3, stronger effect = lower value",0.994
same,normalized growth,[20],1.01
same,normalized growth,"locus YPL078C, strain atp4, stronger effect = lower value",1.01
same,normalized growth,"locus YPL106C, strain sse1, stronger effect = lower value",1
same,normalized growth,"locus YPL240C, strain hsp82, stronger effect = lower value",1.02
same,normalized growth,[8],1.12
